Screening data (PubChem BioAssay)
GLP1R ag = agonists of human GLP-1 receptor. P43220. HEK293 GLP-1R CRE-luciferase, luminescence, 4-6 h; cells express a hypersensitive GLP-1R form. Potency, µM (series often up to 45.6 µM), without a hit: at the top dose activation, most hits filed as activators. 380,000 tested, 0.007% active. AID 624172; further: % of control where 0% means no effect
GRP78 ERSR act = inducers of ER stress response in human glioma cells; U87-MG GRP78 promoter luciferase reporter, 16 h; Potency, µM, without a hit: top-dose activation, usual class: activators; 420,000 tested, 0.02% active; AID 602332; further: series mostly up to about 76 µM; % of control where 0% means no effect; nearly all actives have a fitted effect of over 35% in size
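Stably transfected U87-MG glioma cells carrying a GRP78-based luciferase sensor; 16 h compound incubation. Luminescence end-point read 10 min after Bright-Glo addition at room temperature.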
GLP-1R inv ag = GLP-1 receptor (human) inverse agonism | HEK293 GLP-1R CRE-luciferase, luminescence, 24 h; GLP-1R form is constitutively active | Potency, µM (doses to about 38.3 µM), without a hit: at the highest dose activity change, negative = inhibition, most hits filed as inhibitors | P43220 | 410,000 tested, 1.6% active; further: on the % scale 0 is the no-effect control and ±100 the full control effect; nearly all actives have a fitted effect of over 55% in size
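Seeding at 200 cells/uL, 12 h culture, 24 hr compound treatment, then luciferase reagent and a luminescence read; cells are HEK293 stably expressing a constitutively active GLP-1R plus cAMP-responsive luciferase.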
12-LOX inh = blocks human arachidonate 12S-lipoxygenase | P18054 | purified 12hLO, xylenol orange hydroperoxide absorbance | Potency, µM (titrated, usually from 108 µM), for inactives: top-dose activity change, negative = inhibition, most hits filed as inhibitors | 580,000 tested, 1.1% active | AID 1671190; further: on the % scale 0 is the no-effect control and ±100 the full control effect
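Purified human 12hLO at 150 nM in 25 mM Hepes, 0.01% Triton X-100, pH 7.0, preincubated 15 min at room temperature with compound. Reaction started with 40 uM arachidonic acid, 30 min at room temperature. Hydroperoxide measured by Fe-xylenol orange, 573/405 nm absorbance ratio.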
PTHR1 agonist = agonists of human PTHR1 parathyroid hormone receptor; Q03431; HEK293 GP2 PTHR1 cells, GloSensor cAMP luminescence, 1 h; Potency, µM (titrated, usually from 115 µM), without a hit: top-dose activation, usual class: activators; 410,000 tested, 0.075% active; further: nearly all actives have a fitted effect of over 55% in size
Target sequence (Q03431 whole entry, looked up): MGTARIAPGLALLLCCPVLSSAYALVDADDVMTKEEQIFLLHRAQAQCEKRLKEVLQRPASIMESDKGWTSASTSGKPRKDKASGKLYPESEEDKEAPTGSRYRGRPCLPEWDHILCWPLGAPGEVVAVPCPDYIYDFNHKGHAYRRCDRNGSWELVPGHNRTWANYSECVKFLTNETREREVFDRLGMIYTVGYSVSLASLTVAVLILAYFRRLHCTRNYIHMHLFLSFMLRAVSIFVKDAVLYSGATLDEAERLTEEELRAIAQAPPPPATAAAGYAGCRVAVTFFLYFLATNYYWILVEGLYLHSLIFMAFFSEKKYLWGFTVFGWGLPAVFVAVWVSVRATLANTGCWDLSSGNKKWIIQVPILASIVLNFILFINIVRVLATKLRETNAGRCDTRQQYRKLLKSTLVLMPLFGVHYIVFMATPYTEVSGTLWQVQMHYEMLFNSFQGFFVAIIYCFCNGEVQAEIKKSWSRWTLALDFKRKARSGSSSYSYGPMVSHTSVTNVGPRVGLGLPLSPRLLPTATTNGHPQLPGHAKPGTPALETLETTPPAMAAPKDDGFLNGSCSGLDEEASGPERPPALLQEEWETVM
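HEK-293-derived GP2 cells expressing PTHR1 and a GloSensor cAMP reporter, 3,000/well, plated overnight, given luciferin plus IBMX (each 0.5 mM as added) for 1 h at 37 °C, then compound for 1 h at 37 °C. Luminescence was read after 15 min at room temperature.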
GLS inh = inhibitors of human glutaminase (GLS); O94925; GLS enzymatic activity, qHTS titration; Potency, µM (titrated, usually from 45.5 µM), for inactives: top-dose activity change, negative = inhibition, most hits filed as inhibitors; 410,000 tested, 0.21% active; AID 624170; further: on the % scale 0 is the no-effect control and ±100 the full control effect
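Enzyme dispensed in phosphate buffer (45 mM, pH 8.2, 0.02% Tween-20), compounds pinned in, then 1 mM L-glutamine solution and the glutamate oxidase–HRP–Amplex Red mix added; fluorescence read immediately and again after 30 min at room temperature.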
Starred values were filed as active, the others as inactive; [ ] = dose if it differs, or a comment. Shown are actives, neighbours in structure and some others; about 2.3% of the full set was active somewhere. The call rests on the fitted dose curve; in most records, active means well fitted curve in the direction sought with a large enough effect; inconclusive means small, poorly fitted or top-dose-only effect, or another doubt; inactive means no such curve, though single readings can be large; an effect the other way counts as inactive or inconclusive. Potency means the concentration at half of the fitted maximal effect.

For O=C(CNc1cccc2ccccc12)N/N=C/C=C/c1ccco1 the results were GLP1R ag 6.1%, GRP78 ERSR act -2.2%, GLP-1R inv ag inconclusive, 12-LOX inh 31.6µM*, PTHR1 agonist inactive and GLS inh -7.7%.
For Cc1nc2c(=O)[nH]c(=S)[nH]c2[nH]c1=O the results were GLP1R ag -0.8%, GRP78 ERSR act -6.9%, GLP-1R inv ag 1.5%, 12-LOX inh -11.8%, PTHR1 agonist inactive and GLS inh 6.31µM*.
Screening CCN1CCN(CC(=O)Nc2ccc(Cl)c(S(=O)(=O)N(C)C)c2)CC1 returned GLP1R ag 4.4%, GRP78 ERSR act -2.2%, GLP-1R inv ag 14.2%, 12-LOX inh -25.1%, PTHR1 agonist inactive and GLS inh -1.5%.
`Cc1nn(C)c(C)c1NC(=O)c1c(Br)cnn1C` gave 12-LOX inh 21.1%.
For Cc1cc(Cl)ccc1NNC(=O)CCc1ccccc1 the results were GLP1R ag -1.7%, GRP78 ERSR act -5.9%, GLP-1R inv ag 4.47µM*, 12-LOX inh inconclusive, PTHR1 agonist inactive and GLS inh inconclusive.
Screening CC1(C)C2CCC1(C)C(NC(=O)CCNC(=O)C1CCCC1)C2 (configuration not stated) returned 12-LOX inh 30.7%.
`CC(Oc1ccc(F)cc1)C(=O)Nc1nc(-c2ccccn2)cs1` (configuration not stated) gave GLP1R ag 9.5%, GRP78 ERSR act -5.0%, GLP-1R inv ag 10µM*, 12-LOX inh 8.8%, PTHR1 agonist inactive and GLS inh -0.5%.
For CC(C)(C=O)C1=CC(=O)c2ccccc2C1=O the results were GLP1R ag -24.4%, GRP78 ERSR act -13.2%, GLP-1R inv ag 0.0%, 12-LOX inh 39.8µM*, PTHR1 agonist -34.9% and GLS inh inconclusive.
NNc1ccc(Cl)nn1 was read as GLP1R ag 21.4%, GRP78 ERSR act 2.2%, GLP-1R inv ag 10µM*, 12-LOX inh inconclusive, PTHR1 agonist -9.6% and GLS inh -13.3%.
For Cc1ccc(C(=O)N2c3ccc(C)cc3C(C)(c3ccccc3)CC2(C)C)cc1 (configuration not stated) the results were GRP78 ERSR act -3.7%, GLP-1R inv ag inconclusive, 12-LOX inh -6.7%, PTHR1 agonist -17.3% and GLS inh 3.5%.
For CC1CCCN(c2ccc3nc4ccccc4c(=O)n3n2)C1 (configuration not stated) the results were GLP1R ag -3.2%, GRP78 ERSR act -12.8%, GLP-1R inv ag 5.01µM*, 12-LOX inh -17.7%, PTHR1 agonist -40.6% and GLS inh 8.7%.
For Cc1cnc(NC(=O)CCOc2cccc(Br)c2)s1 the results were 12-LOX inh 24.5%.
`Cc1ccc(C23CC4CC(CC(C(=O)O)(C4)C2)C3)cc1C` gave 12-LOX inh -33.4%.
For CC(=C\c1ccccc1)/C=C1/SC(=S)N(C(C(=O)O)C(C)C)C1=O (configuration not stated) the results were GLP1R ag 0.1%, GRP78 ERSR act 1.3%, GLP-1R inv ag -13.4%, 12-LOX inh 44.7µM*, PTHR1 agonist inactive and GLS inh 18.1%.
O=C(NC(=S)Nn1cnnc1)c1ccccc1Cl was read as GLP1R ag 3.3%, GRP78 ERSR act -0.9%, GLP-1R inv ag 6.8%, 12-LOX inh inconclusive, PTHR1 agonist inactive and GLS inh 1.1%.
For O=C(C1CCC(Cn2c(=O)[nH]c3ccccc3c2=O)CC1)N1CCN(c2ccccc2)CC1 (configuration not stated) the results were GLP1R ag 3.1%, GRP78 ERSR act -1.9%, GLP-1R inv ag -28.9%, 12-LOX inh -7.5%, PTHR1 agonist inactive and GLS inh 1.8%.
For COc1ccc(CNC[C@H]2COCc3nc4cc(C(F)(F)F)ccc4n32)cn1 the results were 12-LOX inh 19.1%[176 µM].
CCN(CC)C(CNC(=O)c1nn(C)c(=O)c2ccccc12)c1ccccc1 (configuration not stated) was read as 12-LOX inh 40.1%.
Cc1ccc(NC(=O)CN2CCN(C(=O)CCc3ncc(-c4ccccc4)o3)CC2)cc1 was read as 12-LOX inh 22.7%.
`O=C(Nc1ccccc1N1CCOCC1)c1cc(-c2ccco2)nc2ccccc12` gave GLP1R ag 1.6%, GRP78 ERSR act -3.3%, GLP-1R inv ag inconclusive, 12-LOX inh 0.0%, PTHR1 agonist inactive and GLS inh 7.1%.
Cc1cc(C)nc(SC(C(=O)O)c2ccccc2)n1 (configuration not stated) was read as GLP1R ag 0.1%, GRP78 ERSR act -2.4%, GLP-1R inv ag -1.2%, 12-LOX inh -0.5%, PTHR1 agonist inactive and GLS inh 4.5%.
For CCCCCCC1(C)NC(=S)N(c2ccccc2)N1 (configuration not stated) the results were GLP1R ag 2.2%, GRP78 ERSR act 0.7%, GLP-1R inv ag inconclusive, 12-LOX inh inconclusive, PTHR1 agonist -7.4% and GLS inh -5.3%.
Screening O=c1c2ccccc2c(-c2cccc(C(F)(F)F)c2)nn1-c1ccccc1 returned GLP1R ag 2.5%, GRP78 ERSR act 0.1%, GLP-1R inv ag inconclusive, 12-LOX inh 149.0%, PTHR1 agonist -7.3% and GLS inh -5.5%.
`COc1ccc(CCN(C)Cc2c(O)ccc3cc(Br)ccc23)cc1OC` gave GLP1R ag -1.3%, GRP78 ERSR act 10.9%, GLP-1R inv ag inconclusive, 12-LOX inh 17.8µM*, PTHR1 agonist -21.2% and GLS inh 5.7%.
`O=C1CCCc2ccccc2N1Cc1ccc(Cl)cc1Cl` gave GLP1R ag -6.4%, GRP78 ERSR act -3.3%, GLP-1R inv ag 11.2µM*, 12-LOX inh 8.0%, PTHR1 agonist -10.2% and GLS inh 1.7%.
Screening CCOC(=O)C(NC(=O)/C=C/c1cc(Cl)c(OCC)c(OC)c1)C(=O)OCC returned 12-LOX inh 5.9%.
For Cc1ccc(C(=O)Nc2ncc3c(Cl)cccc3n2)cc1 the results were GLP1R ag -32.7%, GRP78 ERSR act -12.3%, GLP-1R inv ag 7.08µM*, 12-LOX inh -13.1%, PTHR1 agonist inactive and GLS inh -3.0%.
CCc1cccc2c1Sc1ccccc1CC2N1CCNCC1 (configuration not stated) was read as GLP1R ag 4.1%, GRP78 ERSR act -12.0%, GLP-1R inv ag 8.91µM*, 12-LOX inh inconclusive, PTHR1 agonist -11.8% and GLS inh 15.4%.
